The whole screen tested about 420,000 compounds, of which about 50,000 (12%) were called active. A call without a number means that no potency is given here. Inconclusive results (about 26%) are left out. The full list was thinned out, with actives kept by preference. Values without a mark were called inactive. The call rests on the fitted dose curve; in most records, active means well fitted inhibition curve with a large enough effect; inconclusive means small, poorly fitted or top-dose-only effect; inactive means flat fitted curve, though single readings scatter.
Assay: qHTS for Inhibitors of human tyrosyl-DNA phosphodiesterase 1 (TDP1): qHTS in cells in presence of CPT; further: nearly all actives have a fitted effect of over 55% in size
Details: chicken DT40 Tdp1-/-;hTDP1 cells + 20 nM CPT, ATP luminescence, 48 h; series mostly up to 46.2 µM
Method in brief: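 Chicken DT40 Tdp1-/- cells stably complemented with human TDP1 were seeded at 400 cells/well in medium containing 20 nM camptothecin, exposed to pin-transferred compounds, and grown at 37 °C for at least 48 hr. Viability was read as ATP luminescence.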
Potency means the concentration at half of the fitted maximal effect.

SMILES	activity change, negative = growth inhibition	Potency
CCCCNC(=O)C(C)N(CCN(C)C)C(=O)CCCN1C(=O)NC(c2ccc(Cl)cc2)C(C(=O)OCc2ccccc2)=C1C (stereo not given)	–	20.6 µM (active)
CC1(C)S[C@@H]2[C@H](NC(=O)COc3ccccc3)C(=O)N2C1C(=O)OCc1ccccc1 (stereo not given in full)	–	inactive
CC1(C(=O)Nc2ccc3c(c2)OCCO3)CN(S(C)(=O)=O)CC(=O)N1Cc1cccc(F)c1 (stereo not given)	–	inactive
CCc1ccc(-n2c(=S)sc3c(=O)n(-c4ccccc4OC)c(=S)[nH]c32)cc1	–	inactive
CC(=O)c1sc(N/N=C/c2ccc(C(C)C)cc2)nc1C	–	inactive
CCOc1ccc(C2=CC(c3ccccc3)n3ncnc3N2)cc1 (stereo not given)	–	inactive
O=C(Cn1nnc(N2CCCCC2)n1)c1ccc(Cl)c(Cl)c1	–	inactive
COc1ccc(-c2c(NC(=O)c3ccco3)oc3ccc(Cl)cc3c2=O)cc1	–	inactive
Cc1ccc(CNCc2ccc3c(c2)OCO3)c(C)c1	–	inactive
CCCC(=O)Nc1nc2ccc(NC(=O)c3c(F)c(F)c(OC)c(F)c3F)cc2s1	–	0.92 µM (active)
COc1ccc(NC(=O)N2CC3(CCN(C(=O)c4cccn4C)CC3)C2)cc1	–	inactive
O=c1[nH]snc1-c1c(Cl)cccc1Cl	–	inactive
c1ccc2c(C[n+]3csc4ccccc43)cccc2c1	–	0.92 µM (active)
COc1ccc(S(=O)(=O)N2CCSCC2)cc1	–	inactive
Cc1ccc(-c2noc(CNC(=O)c3ccoc3C)n2)cc1	–	inactive
CCN(C(=O)CSc1nnc(-c2ccncc2)o1)c1ccccc1	–	inactive
CCOC(=O)c1c(NC(=O)c2cc(-c3ccc(Cl)cc3)on2)sc2c1CCCC2	–	inactive
CC(C)C[C@H](NC(=O)N1CC(=O)Nc2ccccc21)C(=O)N[C@H](Cc1ccccc1)C(=O)O	–	inactive
O=C(O)CC1(CC(=O)Nc2cccc(C(F)(F)F)c2)CCCC1	–	inactive
Cc1ccc(Cl)cc1NC(=O)C1CCN(S(C)(=O)=O)CC1	–	6.51 µM (active)
Cc1cc(NC(=O)CS(=O)(=O)c2cn(C)c3ccccc23)no1	–	inactive
Cc1ccc(Cl)cc1NC(=O)C(C)n1nnc2sc(-c3ccccc3)cc2c1=O (stereo not given)	–	inactive
COc1ccc(OC)c(CN2C(=O)CCC2(C)c2nnnn2Cc2ccccc2)c1 (stereo not given)	–	inactive
CCC1CCc2c(sc(NC(C)=O)c2C#N)C1 (stereo not given)	–	inactive
CCOC(=O)NC(=O)C(=CNc1cccc(OC)c1)C(=O)NC(=O)OCC	–	inactive

SMILES	activity change, negative = growth inhibition	Potency
C=CCOc1ccc(C(=O)Nc2ccccc2C(=O)N2CCCC2)cc1	–	inactive
CN1CCN(S(=O)(=O)c2ccc(NC(=S)NC(=O)C3CC3)cc2)CC1	–	inactive
O=C(c1cn(-c2ccccc2)nc1-c1cccnc1)N1CCN(S(=O)(=O)c2ccccc2F)CC1	–	inactive
CCN(CC)S(=O)(=O)c1ccc(Cl)c(C(=O)NCCN2CCOCC2)c1	–	inactive
COc1cccc(NC(=O)N2CCN(C(=O)c3nsc4ccccc34)CC2)c1	–	inactive
COc1ccc(NC(=O)C(C)N2c3cccc4cccc(c34)S2(=O)=O)c(OC)c1 (stereo not given)	–	inactive
Cc1c(/C=N\NC(=O)c2cc3ccccc3o2)c2ccccc2n1C	–	3.66 µM (active)
CCN(C(=O)Cc1c(C(=O)O)n(CC)c2ccccc12)c1ccccc1C	–	inactive
CCn1cc(S(=O)(=O)c2cccc(C)c2)c(=O)c2cc(F)c(N3CCN(C)CC3)cc21	–	inactive
O=C(CC(c1cccs1)N1Cc2ccccc2C1=O)Nc1ccc(F)cc1F (stereo not given)	–	20.6 µM (active)
Cc1cccc(Cn2c(SCCO)nc3c2c(=O)n(C)c(=O)n3C)c1	–	25.9 µM (active)
COC(=O)c1cc(NC(=O)CCc2c(C)nc3c4c(C)cc(C)nc4nn3c2C)cc(C(=O)OC)c1	–	inactive
Cc1ccc(S(=O)(=O)Nc2nc(C)cc(-n3nc(C)cc3C)n2)cc1	–	inactive
O=C(NC(=O)c1ccccc1N1CCCCC1)Nc1ccc(Br)cc1	–	inactive
C=CCC1(C(=O)N(C)Cc2ccccc2)CCN(C(=O)OC(C)(C)C)CC1	–	14.6 µM (active)
CN(C(=O)CSc1nnc(-c2n[nH]c3ccccc23)o1)c1ccccc1	–	inactive
COc1ccc2[nH]c(C(=O)N/N=C/c3cc(OC)c(OC)c(OC)c3)cc2c1	–	inactive
CC1(C)CN(Cc2cccnc2)C(=O)[C@H]1CC(=O)Nc1ccc(Br)cc1	–	inactive
Cc1cc(=O)oc2c1ccc1ccccc12	–	inactive
CCOc1ccc(CNC(=O)CCC(=O)N2CCSc3ccccc32)cc1	–	inactive
CS(=O)(=O)Nc1ccc(C(=O)N2CCCC2)cc1	–	inactive
CCOC(=O)c1ccc(NC(=O)Cn2cc(S(=O)(=O)Cc3ccccc3F)c3ccccc32)cc1	–	inactive
COc1ccc([N+](=O)[O-])cc1N(CC(=O)Nc1ccccc1C(=O)N1CCOCC1)S(C)(=O)=O	–	inactive
O=C(O)CCn1cc(/C=C/C(=O)c2ccc(Cl)cc2)c(-c2cccc(Br)c2)n1	–	20.6 µM (active)
CSc1ccccc1NC(=O)c1cc(Cl)sc1Cl	–	inactive

SMILES	activity change, negative = growth inhibition	Potency
Cn1cc(CN2CCC(C(O)CCc3ccccc3)CC2)c(-c2ccccc2F)n1 (stereo not given)	–	inactive
CCc1ccc(N(CC(=O)Nc2sc3c(c2C(=O)OC)CCCC3)S(C)(=O)=O)cc1	–	23.1 µM (active)
C[C@H]1CN([C@@H](C)CO)C(=O)CCCn2nncc2CO[C@@H]1CN(C)Cc1ccc(Oc2ccccc2)cc1	–	23.1 µM (active)
CC(=O)N1c2ccc(S(=O)(=O)N3CCCC(C(=O)Nc4cccc(Cl)c4)C3)cc2CC1C (stereo not given)	–	16.4 µM (active)
CCOc1ccccc1Nc1ccc2nonc2c1[N+](=O)[O-]	–	inactive
CCOC(=O)c1[nH]c2c(c1-c1ccccc1)C(=O)CC(c1ccc(Cl)cc1)C2 (stereo not given)	–	inactive
CN(Cc1c(F)cccc1Cl)S(=O)(=O)c1cccs1	–	inactive
CCc1cc(=O)oc2c(C)c(OCC(=O)N3CC[C@@]4(O)CCCC[C@H]4C3)ccc12	–	inactive
O=c1oc2ccccc2c(=O)c2ccccc12	–	inactive
CN(C)C(=O)c1nc2ccc(Cl)cn2c1CN1CCN(c2ncccn2)CC1	–	inactive
COc1ccccc1CNC(=O)CCCCn1c(=O)c2ccccc2n(CC(=O)Nc2cc(Cl)ccc2C)c1=O	–	18.4 µM (active)
COc1ccc(CCNS(=O)(=O)c2cn(C)nc2C)cc1	–	inactive
CCn1cc(CCC(=O)NCc2ccc(F)cc2)c2ccccc21	–	16.4 µM (active)
CN1CCN(C(=O)c2ccc(-c3cc4nc(NCc5cccnc5)n(C)c(=O)c4s3)cc2)CC1	–	inactive
O=C(Cn1ncc2c3ccccc3n(Cc3ccccc3)c2c1=O)NCc1ccccn1	–	inactive
CCOC(=O)c1c(C)[nH]c(C(=O)OCC(=O)N2CCCC2=O)c1C	–	inactive
COc1ccc(C(=O)N(C)CC(O)c2ccccc2)cc1OC1CCN(C(C)=O)CC1 (stereo not given)	–	inactive
COc1ccc(C)cc1N(C(=O)Cn1nnc(-c2ccc(C)o2)n1)C(C(=O)NC1CCCC1)c1ccncc1 (stereo not given)	–	inactive
COc1cccc(C(=O)NNC(=O)c2cccc(F)c2)c1	–	inactive
CCOc1ccc(NC(=O)C2CCCN(C(=O)Nc3ccccc3)C2)cc1 (stereo not given)	–	inactive
CC(OC(=O)CNC(=O)c1ccc(Cl)c([N+](=O)[O-])c1)C(=O)NCc1ccco1 (stereo not given)	–	inactive
CCNC(=O)CC1C(=O)N(c2ccc(OC)cc2)C(=O)N1CCOC (stereo not given)	–	inactive
Cc1cc(NC(=O)c2ccccc2C)no1	–	inactive
Cc1ccccc1CNC(=O)CCCn1nc(C)c2sc3ccccc3c2c1=O	–	18.4 µM (active)
CNC(=O)C[C@H]1C(=O)N(c2ccc(OC)cc2)C[C@@H]1Cc1ccccc1	–	inactive

SMILES	activity change, negative = growth inhibition	Potency
CC(C)(C)c1cc(=O)n2c(nc3ccccc32)[nH]1	–	inactive
CC(Oc1ccc(Br)cc1)C(=O)NC1CCCCCC1 (stereo not given)	–	inactive
COC(=O)COc1ccc(C2NC(=O)NC(C)=C2C(=O)NCc2ccccc2)cc1OC (stereo not given)	–	inactive
CCc1ccc(-c2nc(SCC(=O)NC3CCCC3)n[nH]2)cc1	–	25.9 µM (active)
C[C@H]1CN([C@@H](C)CO)C(=O)CCCn2cc(nn2)CO[C@@H]1CN(C)S(=O)(=O)c1cccc(C#N)c1	–	inactive
CCc1nc2c(OCCOc3ccccc3)cccn2c1N(C)C(=O)c1ccc(OC)cc1	–	29.1 µM (active)
O=C(COC(=O)CCOc1ccccc1)Nc1cc(S(=O)(=O)N2CCCCC2)ccc1Cl	–	inactive
COc1ccc(CCNC(=O)COC(=O)Cc2ccccc2F)cc1	–	inactive
COc1ccc(/C=C2\SC(=S)N(CCC(=O)Nc3cccc(C(=O)O)c3)C2=O)cc1OC	–	inactive
Cc1c(S(=O)(=O)N2CC(C)CC(C)C2)c(=O)n(C)c(=O)n1C (stereo not given)	–	inactive
CNc1nc(Nc2ccc(C)c(Cl)c2)nc(N)c1[N+](=O)[O-]	–	inactive
COc1ccc(OCCCn2c(C3CC(=O)N(c4ccc(F)cc4)C3)nc3ccccc32)cc1 (stereo not given)	–	18.4 µM (active)
O=C(COC(=O)Cc1ccccc1F)NNC(=O)c1ccc(Cl)cc1	–	inactive
CCOC(=O)CSC1=Nc2ccccc2C2=NC(CCC(=O)NCc3ccc(F)cc3)C(=O)N12 (stereo not given)	–	inactive
O=C(c1ccc2c(c1)N(Cc1ccc(F)cc1)C(=O)CS2)N1CCOCC1	–	inactive
COc1cc2ccccc2cc1C(=O)N1CCOCC1	–	inactive
C[C@H]1CN([C@@H](C)CO)C(=O)CCCn2cc(nn2)CO[C@@H]1CN(C)S(=O)(=O)c1ccc(-c2ccccc2)cc1	–	inactive
COCC1CCCN(Cc2ccc3c(c2)CN(C(=O)c2ccnn2C)CCO3)C1 (stereo not given)	-3.58% [at 9.04 µM]	–
O=C(NCc1ccncc1)c1cccc(NS(=O)(=O)c2ccc(F)c(F)c2)c1	–	inactive
S=C(NC1CCCCC1)NN1CCOCC1	–	inactive
CCOc1c(OC)cc(C2C(C#N)=C(N)Oc3n[nH]c(-c4ccncc4)c32)cc1OC (stereo not given)	–	inactive
Cc1ccc(-c2cn3c(n2)sc2cc(C(=O)NCc4cccs4)ccc23)c(C)c1	–	23.1 µM (active)
CC(=NCc1ccco1)C1=C(O)c2ccccc2C1=O	–	inactive
O=C(COC(=O)c1cccnc1Cl)NC(=O)NC1CCCCC1	–	inactive
Cc1cccc(NC(=O)C2CCN(S(=O)(=O)c3cccc4cccnc34)CC2)c1	–	inactive

Reference: PubChem BioAssay AID686979 (National Center for Advancing Translational Sciences (NCATS), 2013)
